PubChem BioAssay (NCATS)
Inconclusive results are not listed. Active and inactive are the calls of the source. Unless noted, the call rests on the fitted dose curve; in most records, active means well fitted inhibition curve with a large enough effect; inconclusive means small, poorly fitted or top-dose-only effect; inactive means flat fitted curve, though single readings scatter.

Tests used:
[1] = qHTS for identification of novel therapeutic agents for treatment of microphthalmiaassociated transcription factor (MiT) renal cell carcinoma (RCC) (AID 1963991); conditions: CellTiter-Glo, 48 h, stronger effect = lower value;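 further: curves scaled with 100% = DMSO viability and 0% = empty wells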
Summary of the method: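 UOK109/UOK124/UOK145 (TFE3 fusions, three partners); 500 cells/well; MIPE v4.0, 1912 cpds, 11 conc.; 48 h, 37 C; CellTiter-Glo, 15 min RT; lum. Norm.: DMSO 100%, empty 0%.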

[2] = qHTS drug screen for cell cycle checkpoint inhibitors in PARPi-resistant BRCA-mutant ovarian cancer cell lines. (AID 1963452; calls by dose curve); conditions: PEO1/OlaR viability, CellTiter-Glo luminescence, 96 h, stronger effect = lower value
Summary of the method: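 PEO1, PEO4 and PEO1/OlaR ovarian cancer cells, 600 per well, exposed 96 h at 37C to a dilution series. Viability read by CellTiter-Glo luminescence, normalized to DMSO and empty wells; activity summarized as Z-AUC.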

3D7 = test: qHTS profiling for inhibitors of Plasmodium falciparum proliferation (AID 504749);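 further: 0% = DMSO vehicle and full inhibition = artemisinin control; nearly all actives have a fitted effect of over 60% in size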; conditions: P. falciparum in erythrocytes, SYBR Green DNA, 72 h; series mostly up to 28.7 µM
Summary of the method: (§1)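 SYBR Green fluorescence (ex 485 nm, em 535 nm) reports parasite DNA after 72 h compound exposure of infected red cells at 0.3% parasitemia, 2.5% hematocrit; signal normalized to 0.29 uM artemisinin and vehicle wells.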

7G8 = test: as above; conditions: P. falciparum in erythrocytes, SYBR Green DNA, 72 h; series mostly up to 28.7 µM
Summary of the method: as §1

AA1029 = test: as above; conditions: P. falciparum in erythrocytes, SYBR Green DNA, 72 h; series mostly up to 28.7 µM
Summary of the method: as §1

AS120 = test: as above; conditions: P. falciparum in erythrocytes, SYBR Green DNA, 72 h; series mostly up to 28.7 µM
Summary of the method: as §1

ATS189 = test: as above; conditions: P. falciparum in erythrocytes, SYBR Green DNA, 72 h; series mostly up to 28.7 µM
Summary of the method: as §1

C2A = test: as above; conditions: P. falciparum in erythrocytes, SYBR Green DNA, 72 h; series mostly up to 28.7 µM
Summary of the method: as §1

CP185 = test: as above; conditions: P. falciparum in erythrocytes, SYBR Green DNA, 72 h; series mostly up to 28.7 µM
Summary of the method: as §1

CP191 = test: as above; conditions: P. falciparum in erythrocytes, SYBR Green DNA, 72 h; series mostly up to 28.7 µM
Summary of the method: as §1

CP192 = test: as above; conditions: P. falciparum in erythrocytes, SYBR Green DNA, 72 h; series mostly up to 28.7 µM
Summary of the method: as §1

CP194 = test: as above; conditions: P. falciparum in erythrocytes, SYBR Green DNA, 72 h; series mostly up to 28.7 µM
Summary of the method: as §1

CP201 = test: as above; conditions: P. falciparum in erythrocytes, SYBR Green DNA, 72 h; series mostly up to 28.7 µM
Summary of the method: as §1

CP203 = test: as above; conditions: P. falciparum in erythrocytes, SYBR Green DNA, 72 h; series mostly up to 28.7 µM
Summary of the method: as §1

CP211 = test: as above; conditions: P. falciparum in erythrocytes, SYBR Green DNA, 72 h; series mostly up to 28.7 µM
Summary of the method: as §1

CP215 = test: as above; conditions: P. falciparum in erythrocytes, SYBR Green DNA, 72 h; series mostly up to 28.7 µM
Summary of the method: as §1

[3] = TFE3-RCC UOK109 viability, measured here: UOK109 Z-AUC
[4] = TFE3-RCC viability, measured here: UOK124 Z-AUC
[5] = TFE3-RCC viability, measured here: UOK145 Z-AUC

## CCCCCCCCCCCCCCCC(=O)OC[C@@H](NC(=O)C(Cl)Cl)[C@H](O)c1ccc([N+](=O)[O-])cc1
[1]; [3]
  z-score: 1.8
[1]; [4]
  z-score: 0.082
[1]; [5]
  z-score: 0.929

## CN[C@H](CC(C)C)C(=O)N[C@H]1C(=O)N[C@@H](CC(N)=O)C(=O)N[C@@H]2C(=O)N[C@H]3C(=O)N[C@H](C(=O)N[C@H](C(=O)O)c4cc(O)cc(O)c4-c4cc3ccc4O)[C@H](O)c3ccc(c(Cl)c3)Oc3cc2cc(c3O[C@@H]2O[C@H](CO)[C@@H](O)[C@H](O)[C@@H]2O[C@H]2C[C@](C)(N)[C@H](O)[C@H](C)O2)Oc2ccc(cc2Cl)[C@H]1O
[1]; [3]
  z-score: 0.508
[1]; [4]
  z-score: 0.868
[1]; [5]
  z-score: 0.133

## CC[C@H]1OC(=O)[C@H](C)[C@@H](O[C@H]2C[C@@](C)(OC)[C@@H](O)[C@H](C)O2)[C@H](C)[C@@H](O[C@@H]2O[C@@H](C)C[C@H](N(C)C)[C@@H]2O)[C@](C)(O)C[C@@H](C)C(=O)[C@H](C)[C@@H](O)[C@]1(C)O
[1]; [3]
  z-score: 0.677
[1]; [4]
  z-score: 0.444
[1]; [5]
  z-score: 0.443

## CC(C)(O)[C@H]1CC[C@@](C)([C@H]2[C@@H](O)C[C@@]3(C)[C@@H]4C[C@H](O[C@@H]5O[C@H](CO)[C@@H](O)[C@H](O)[C@@H]5O)[C@H]5C(C)(C)[C@@H](O[C@@H]6OC[C@@H](O)[C@H](O)[C@@H]6O)CC[C@@]56C[C@@]46CC[C@]23C)O1
[1]; [3]
  z-score: 0.913
[1]; [4]
  z-score: 0.41
[1]; [5]
  z-score: 0.699

## O=C(NNC(=O)c1ccc(CNS(=O)(=O)c2ccc(F)c(Cl)c2)cc1)c1ccccc1
[1]; [3]
  z-score: 0.375
[1]; [4]
  z-score: 0.329
[1]; [5]
  z-score: 0.518

## C[C@]12CCC(=O)C=C1[C@@H]1CC1[C@H]1[C@H]3[C@@H]4C[C@H]4[C@@]4(CCC(=O)O4)[C@@]3(C)CC[C@H]12 (some centres not stated)
[1]; [3]
  z-score: 0.661
[1]; [4]
  z-score: 0.572
[1]; [5]
  z-score: -2.84

## C[C@H]1O[C@H](O[C@H]2[C@H](O)[C@@H](O)[C@@H](O[C@H]3[C@H](O)[C@@H](O)C(O)O[C@H]3CO)O[C@H]2CO)[C@H](O)[C@@H](O)[C@H]1N[C@H]1C=C(CO)[C@@H](O)[C@H](O)[C@@H]1O (some centres not stated)
[1]; [3]
  z-score: 0.975
[1]; [4]
  z-score: 0.169
[1]; [5]
  z-score: 1.64

## NC(=O)c1ncn([C@@H]2O[C@H](CO)[C@@H](O)[C@@H]2O)c1N
[1]; [3]
  z-score: 0.684
[1]; [4]
  z-score: 0.695
[1]; [5]
  z-score: 0.605

## Cc1onc(-c2ccccc2)c1C(=O)N[C@@H]1C(=O)N2[C@@H](C(=O)O)C(C)(C)S[C@@H]12
[1]; [3]
  z-score: 2.05
[1]; [4]
  z-score: 0.727
[1]; [5]
  z-score: 1.83

## Cc1cn([C@@H]2O[C@H](CO)[C@@H](O)[C@H]2F)c(=O)[nH]c1=O
[1]; [3]
  z-score: 0.17
[1]; [4]
  z-score: 0.993
[1]; [5]
  z-score: 0.494

## CC(=O)N[C@H]1[C@@H]([C@H](O)[C@H](O)CO)OC(C(=O)O)=C[C@@H]1N=C(N)N
[1]; [3]
  z-score: 0.312
[1]; [4]
  z-score: 0.639
[1]; [5]
  z-score: 0.195

## CC[C@H](CC[C@@H](C)[C@H]1CC[C@H]2[C@@H]3CC=C4C[C@@H](O)CC[C@]4(C)[C@@H]3CC[C@]12C)C(C)C
[1]; [3]
  z-score: 0.368
[1]; [4]
  z-score: 0.916
[1]; [5]
  z-score: 0.197

## CON=C(C(=O)N[C@@H]1C(=O)N2C(C(=O)O)=C(Cn3ccc(=N)n3CCO)CS[C@H]12)c1csc(N)n1
[1]; [3]
  z-score: 1.44
[1]; [4]
  z-score: 0.0348
[1]; [5]
  z-score: 0.881

## O=C(C=CC=Cc1ccc2c(c1)OCO2)N1CCCCC1
[1]; [3]
  z-score: 0.531
[1]; [4]
  z-score: 0.306
[1]; [5]
  z-score: 0.432

## CC(=O)O[C@H]1C[C@@H]2CC[C@H]3[C@H]4C[C@H]([N+]5(C)CCCCC5)[C@@H](OC(C)=O)[C@@]4(C)CC[C@@H]3[C@@]2(C)C[C@H]1N1CCCCC1
[1]; [3]
  z-score: 0.765
[1]; [4]
  z-score: 0.686
[1]; [5]
  z-score: -3.76

## C[C@H]1COc2c(N3CCN(C)CC3)c(F)cc3c(=O)c(C(=O)O)cn1c23
[1]; [3]
  z-score: 1.28
[1]; [4]
  z-score: 0.967
[1]; [5]
  z-score: 1.39

## COc1ccc([C@@H]2CNC(=O)C2)cc1OC1CCCC1
[2]
  Z-AUC: -0.0996 (inactive)
[2]; measured here: PEO1 parental Z-AUC
  Z-AUC: -0.168
[2]; measured here: PEO4 Z-AUC
  Z-AUC: 0.0398
3D7
  Potency: inactive
7G8
  Potency: inactive
AA1029
  Potency: inactive
AS120
  Potency: inactive
ATS189
  Potency: inactive
C2A
  Potency: inactive
CP185
  Potency: inactive
CP191
  Potency: inactive
CP192
  Potency: inactive
CP194
  Potency: inactive
CP201
  Potency: inactive
CP203
  Potency: inactive
CP211
  Potency: inactive
CP215
  Potency: inactive

## CC(=O)OC[C@@H]1O[C@@H](n2ccc(=O)[nH]c2=O)[C@H](OC(C)=O)[C@H]1OC(C)=O
[1]; [3]
  z-score: 0.396
[1]; [4]
  z-score: 1.22
[1]; [5]
  z-score: 0.244

## O=C(O)C(=O)Nc1cccc(C2=NN=N[N]2)c1
[1]; [3]
  z-score: 0.225
[1]; [4]
  z-score: 0.525
[1]; [5]
  z-score: 0.0651

## CCC[C@H]1C[C@H](C(=O)N[C@@H]([C@@H]2O[C@@H](SC)[C@@H](O)[C@@H](O)[C@@H]2O)[C@H](C)Cl)N(C)C1
[1]; [3]
  z-score: 0.606
[1]; [4]
  z-score: 0.328
[1]; [5]
  z-score: -0.0561

## COC1=C(OC)C(=O)C(CC=C(C)CCC=C(C)CCC=C(C)CCC=C(C)CCC=C(C)CCC=C(C)CCC=C(C)CCC=C(C)CCC=C(C)CCC=C(C)C)=C(C)C1=O
[1]; [3]
  z-score: 0.576
[1]; [4]
  z-score: 0.211
[1]; [5]
  z-score: 0.661
